Hits are enriched below; roughly 1.8% of the tested compounds scored in any of these assays.
GLP1R inv ag: inverse agonists of human GLP-1 receptor | P43220 | HEK293 GLP-1R CRE-luciferase, luminescence, 24 h; GLP-1R form is constitutively active | Potency, µM (titrated, usually from 38.3 µM), without a hit: at the top dose activity change, negative = inhibition, hits mostly inhibitors | hit rate 1.6% among 410,000 | AID 624417; further: potency means the concentration at half of the fitted maximal effect; on the % scale 0 is the no-effect control and ±100 the full control effect; nearly all actives have a fitted effect of over 55% in size
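Using stably transfected HEK293 (constitutively active GLP-1R, cAMP-luciferase reporter), compounds were incubated 24 hr and luciferase measured by luminescence.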
HEK293 tox: cytotoxic in the GLP-1 receptor inverse agonist counter-screen. HEK293 cAMP-luciferase reporter cells, luminescence, 24 h. Potency, µM (titrated, usually from 38.3 µM), inactives show at the highest dose activity change, negative = inhibition, usual class: inhibitors. hit rate 0.13% among 410,000;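 further: loss of luciferase light is scored as toxicity; potency means the concentration at half of the fitted maximal effect; on the % scale 0 is the no-effect control and ±100 the full control effect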
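A 23 nL compound transfer followed 12 hours of cell culture at 37 deg C; exposure then lasted 24 hr. Luciferase assay detection reagent was dispensed and plates read for luminescence after a 12 min room-temperature wait.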
TRPML1 blocker: blocks the human TRPML1 channel; hit rate 0.02% among 390,000; activity change, negative = inhibition, % (no concentration beside the values); AID 624415; TRPML1-inducible cells, Ca2+ dye fluorescence, FDSS; stronger effect = lower value; inhibition of EC80 agonist-evoked calcium signal; in the data active means activity change below about -50%; inconclusive means between about -30% and that limit;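 further: stimulus is agonist 54-4 at its EC80 concentration; on the % scale 0 is the no-effect control and ±100 the full control effect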
Target sequence (Q9GZU1 whole entry, looked up): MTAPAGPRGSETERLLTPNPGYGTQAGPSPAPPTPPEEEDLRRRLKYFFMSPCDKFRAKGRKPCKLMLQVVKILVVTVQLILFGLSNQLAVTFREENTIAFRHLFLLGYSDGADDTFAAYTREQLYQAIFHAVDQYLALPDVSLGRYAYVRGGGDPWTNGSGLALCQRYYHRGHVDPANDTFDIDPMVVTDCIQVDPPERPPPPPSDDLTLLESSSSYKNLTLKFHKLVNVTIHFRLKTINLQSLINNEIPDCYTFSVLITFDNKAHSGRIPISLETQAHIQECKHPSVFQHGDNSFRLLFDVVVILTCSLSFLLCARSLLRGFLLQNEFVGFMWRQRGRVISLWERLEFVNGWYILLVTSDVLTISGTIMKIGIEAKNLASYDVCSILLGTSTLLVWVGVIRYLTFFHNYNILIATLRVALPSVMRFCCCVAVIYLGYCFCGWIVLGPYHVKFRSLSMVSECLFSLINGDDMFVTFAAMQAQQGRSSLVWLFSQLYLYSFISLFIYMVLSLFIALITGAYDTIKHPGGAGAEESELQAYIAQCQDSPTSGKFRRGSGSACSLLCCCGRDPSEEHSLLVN
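Tet-induced TRPML1-DL cells loaded with Ca8 no-wash calcium dye were read kinetically on FDSS. Compound addition was followed by EC80 agonist 54-4 (4 uM final); inhibition was read over 110 s.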
GLP-1R agonist: agonists of human GLP-1 receptor; P43220; HEK293 GLP-1R CRE-luciferase, luminescence, 4-6 h; cells express a hypersensitive GLP-1R form; Potency, µM (highest dose often 45.6 µM), without a hit: at the highest dose activation, actives largely listed as activators; hit rate 0.007% among 380,000; AID 624172; further: potency means the concentration at half of the fitted maximal effect; % of control where 0% means no effect
TRPML1 ag: activates the human TRPML1 channel; AID 624414; TRPML1-expressing cells, Ca2+ dye fluorescence, FDSS; hit rate 0.12% among 410,000; activation, % (no concentration beside the values); in the data active means activation above about 50%; inconclusive means mostly about 30% to 49%; further: 0% is about no effect
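In this qHTS format, compounds were pin-transferred onto Ca8-dye-loaded TRPML1-DL cells induced with Tet overnight, and intracellular Ca2+ fluorescence was recorded kinetically for 110 s after a 10 s baseline. A subsequent 4uM final 54-4 (EC80) addition followed by a second 110 s read served as the antagonist phase.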
* hit, by the source's call; ? = inconclusive; · = no result given; ! = a repeat was not active. Unless noted, the call rests on the fitted dose curve; in most records, active means well fitted curve in the direction sought with a large enough effect; inconclusive means small, poorly fitted or top-dose-only effect, or another doubt; inactive means no such curve, though single readings can be large; an effect the other way counts as inactive or inconclusive.

SMILES | GLP1R inv ag | HEK293 tox | TRPML1 blocker | GLP-1R agonist | TRPML1 ag
Cc1ccccc1NS(=O)(=O)c1ccc2[nH]c3c(c2c1)CCCCC3 | 10µM* | -12% | 10 | 0% | 1
O=C(NC(=S)Nc1ccc(Cl)cc1)c1ccccc1 | 14% | -1% | -4 | 20% | 1
CCCCCCOC(=O)C[N+](C)(C)CCOC1CC2CCC1(C)C2(C)C (configuration not stated) | 0% | 0% | 2 | 4% | 0
COc1ccc(C2=Nn3c(nnc3-c3ccncc3)SC2)cc1 | 0% | 5% | -9 | -1% | 1
COc1ccc(C(=O)Cn2c(=N)n(C)c3ccccc32)cc1 | -17% | 3% | -11 | 18% | 0
CC1=CC(C)(C)N(C(=O)CN2C(=O)CCC2=O)c2ccc(C)cc21 | 2% | 3% | 4 | 1% | 0
Cc1ccc(NC(=O)CSc2nc3nccnc3c(=O)n2CCc2c[nH]c3ccccc23)cc1 | -11% | 0% | -18 | · | 3
COc1cc(NC(=O)CSc2nc3ccccc3nc2Cc2ccccc2OC)cc(OC)c1 | 8% | -1% | 8 | · | 3
CCOC(=O)NNC(=O)c1[nH]c2ccc(Br)cc2c1-c1ccccc1 | 10µM* | ? | 10 | -1% | 2
COC(=O)c1ccccc1NC(=O)N1c2ccccc2Sc2ccccc21 | 10µM* | 28% | 3 | 26% | 0
S=C(NCc1ccccc1)NCc1ccc(Cl)cc1 | ? | ? | 35 | -6% | 0
CCn1c(O)c(N=NC(=S)NCC2CCCO2)c2ccccc21 (configuration not stated) | 2.8µM* | ? | 18 | 7% | 3
CCCn1c2ccc(C)cc2c2nnc(SCCN3CCCCC3)nc21 | 7.1µM*! | -13% | 16 | 15% | 0
Cc1cc(C)c2c(c1)-c1c(ssc1=S)C(C)(C)N2C(=O)CN1C(=O)c2ccccc2C1=O | -50% | -5% | ? | 6% | 67*
O=C(CC(c1ccccc1)c1ccccc1O)NCc1ccccc1Cl (configuration not stated) | 10µM* | -15% | 2 | -10% | 1
Cc1c(N2C(=O)/C(=C\c3ccc(N(C)C)cc3)N(C)C2=S)c(=O)n(-c2ccccc2)n1C | -22% | ? | -2 | -5% | 10
CCc1ccc(CN2CCC(C(=O)Nc3ccc(Oc4ccccc4)nc3)CC2)o1 | 8.9µM* | -10% | 12 | 15% | -1
O=[N+]([O-])c1cc(C(F)(F)F)ccc1Sc1ccc2ccccc2n1 | 10µM* | 3% | -6 | 1% | 2
O=C(O)c1ccc(N/N=C/c2ccc(OC(=O)c3ccccc3Cl)cc2)cc1 | 7.1µM* | 1% | 0 | 0% | 0
COc1cc(CNCc2ccccc2Cl)ccc1OCC(=O)NC1CCCCC1 | 10µM* | -26% | 19 | 13% | 0
O=C(CN1c2ccccc2Sc2ccccc21)N/N=C/c1ccc([N+](=O)[O-])cc1 | 13µM* | -7% | -23 | 5% | 0
CC(C)C1C(c2ccccc2)N(C)C(c2ccccc2)CC1(O)c1ccccc1 (configuration not stated) | 0% | 2% | -1 | -14% | 0
C=C(C)CNC(=S)N1CCN(C(c2ccccc2)c2ccccc2)CC1 | ? | 3% | -2 | 10% | -1
CCN1CCN(c2cc(C)c3cc(NC(=S)NCc4cccs4)ccc3n2)CC1 | ? | ? | -17 | 17% | 1
O=C1C(Nc2ccccc2)=C(N2CCCCC2)C(=O)c2ccccc21 | ? | -11% | -4 | -7% | 0
SMILES | GLP1R inv ag | HEK293 tox | TRPML1 blocker | GLP-1R agonist | TRPML1 ag
Cc1ccc2c(CNCc3ccc(C)o3)c(C(=O)O)n(Cc3ccccc3C)c2c1 | 5% | 7% | 38 | · | 2
Cc1nc2c(C(=O)NCc3ccccc3Cl)c[nH]n2c(=O)c1Cc1cccc(Cl)c1 | ? | -15% | 3 | -4% | -1
c1nc(NCc2ccc3c(c2)OCO3)c2[nH]cnc2n1 | · | · | · | · | 0
Cc1ccc2occ(CC(=O)N(Cc3ccc(Cl)cc3)C3CCS(=O)(=O)C3)c2c1 (configuration not stated) | 11µM* | -7% | -6 | · | 1
Cc1ccc([N+](=O)[O-])cc1NC(=O)CN(C(=O)c1ccccc1Cl)C1CCCCC1 | 10µM* | -30% | 16 | -12% | 0
CCCC1=Nc2cc(C(=O)NC3CCCCC3)ccc2Sc2ccc(C)cc21 | 0.79µM* | ? | 7 | · | 2
CN(C(=O)CO)c1c(I)c(C(=O)NCC(O)CO)c(I)c(C(=O)NCC(O)CO)c1I (configuration not stated) | · | · | · | -6% | ·
Cc1ccc(C)c(-c2[nH]ncc2CN2CCCC(CO)(Cc3ccccc3C)C2)c1 (configuration not stated) | 10µM* | ? | -2 | 8% | 0
COc1ccc(Cl)cc1NC(=O)CCCn1c(C)c2cnn(-c3ccccc3)c(=O)c2c1C | ? | -9% | 2 | · | 0
O=C1CCN(CCc2ccccc2)CCN1C(CSc1ccc(Br)cc1)c1ccccc1 (configuration not stated) | · | · | 1 | · | 1
O=C(Nc1nccs1)c1cc(-c2ccccc2)nc2ccccc12 | 5µM* | -4% | 30 | 2% | 0
C#CCN(C)CC/C=C1\c2ccccc2CSc2ccccc21 | 4.5µM* | -3% | 24 | 2% | 3
COc1cccc(NS(=O)(=O)c2ccc3[nH]cc(C(=O)N(C)C4CCCCC4)c(=O)c3c2)c1 | 9% | -7% | -2 | · | 1
O=C(COc1ccc(Br)cc1CNCCc1ccccc1)NCc1ccccc1 | 10µM* | ? | 14 | 3% | 0
COc1ccc2[nH]c3c(N4CC(C)OC(C)C4)ncnc3c2c1 (configuration not stated) | 16% | -28% | 4 | 13% | -1
O=C(COc1ccc(-c2nnc(N3CCCCC3)c3ccccc23)cc1)N1CCCCC1 | 10µM* | 0% | 5 | 2% | 0
O=C(Nc1ccc2nc3n(c(=O)c2c1)CCCCC3)c1c(F)ccc([N+](=O)[O-])c1F | ? | ? | -5 | -3% | 2
C=CCN1C(=O)C(Cc2ccc(OCC)cc2)S/C1=N\N=C\c1cccs1 (configuration not stated) | 10µM* | 1% | 4 | -3% | 1
CN(C)c1ccc(/C=C/C(=O)c2ccc3c(c2)OCO3)cc1 | -19% | 97% | -14 | 1% | 84*

Screening data deposited in PubChem BioAssay by National Center for Advancing Translational Sciences (NCATS).
